# High-throughput results (PubChem)
# FAK blocker = blocks human focal adhesion kinase activity; Q05397; biochemical FAK kinase activity assay; inhibition, %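 (tested at 7 µM)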; actives 0.84% (n = 97,000); AID 727; in the data active = inhibition above about 19%
# TNAP act mid DEA = human TNAP activation, intermediate phosphate acceptor; P05186; purified TNAP, CDP-star luminescence, 100 mM DEA, 30 min; hits give high values; scale: 0 levamisole-inhibited, 1 vehicle-only enzyme; activation factor at 20 µM; 64,000 tested, under 10 active;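 active = activation factor of at least 2 at 20 µM, relative to controls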
# CD11b adhes inh = inhibitors of human CD11b/CD18 binding to fibrinogen; inhibition, % at 10 µM; P05107+P11215; K562 CD11b/CD18 adhesion to fibrinogen, ATPlite luminescence; Mn2+ added to activate the integrin; actives 0.54% (n = 93,000);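 active = primary inhibition of 50% or more at 10 µM, then 40% or more on retest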
# Phagocyt inh = inhibitors of macrophage phagocytosis | AID 1029 | J774A.1 macrophage IgG-bead phagocytosis, imaging | inhibition, % at 5 µM | actives 0.07% (n = 110,000);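 active = inhibition above the mean of the plate negative controls plus 5 SD, cut at about 13% in these data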;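 also: phagocytic index as fraction of beads internalized from green versus red external bead signal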
# CD11b adhes enh = increases human CD11b/CD18 adhesion to fibrinogen. P05107+P11215. K562 CD11b/CD18 adhesion to fibrinogen, ATPlite luminescence. activation, % at 10 µM. actives 0.07% (n = 93,000);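 active = 10 µM primary screen giving 50% or more activity, confirmed by 40% or more on retest at that dose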
# Numbers stand for hits; i = inactive; nt = no result given; [ ] = dose if it differs, or a comment. The list is not random: actives were taken first. Their share in the collection is about 0.96%.
SMILES,FAK blocker,TNAP act mid DEA,CD11b adhes inh,Phagocyt inh,CD11b adhes enh
Cc1cc(=O)[nH]c(SCC(=O)Nc2ccc(C(=O)O)cc2)n1,i,nt,i,i,i
COc1ccc(NC(=O)CSc2nc(O)cc(=O)n2-c2ccccc2OC)cc1,i,i,i,i,i
CCOc1ccccc1-c1nc(-c2ccc(NC(=O)c3ccc(Br)o3)cc2)no1,i,i,i,nt,i
CSc1nc2ccc(NS(=O)(=O)c3ccc(Cl)s3)cc2s1,i,i,81.6,i,i
Cc1ccc(-c2csc3ncnc(Sc4nnc(CN5CCCCCC5=O)o4)c23)cc1,i,i,i,i,i
COC(=O)c1ccc(/C(O)=C(\C#N)c2nc3ccccc3s2)cc1,i,i,103.1,i,i
NC(=O)c1ccsc1NC(=O)c1cccs1,28,i,nt,nt,nt
CCc1c(C)nc2c(OC)cccc2c1SCCC(=O)O,nt,nt,i,36.8[artifact],i
COc1ccc(C2C(C#N)=C(N)OC3=C2C(=O)CC(C)(C)C3)cc1Cn1nc(C)c([N+](=O)[O-])c1C (centres undefined),nt,nt,i,i,i
O=C(Nc1nnc(SCC(=O)N2CCOCC2)s1)c1ccccc1Cl,i,nt,i,36.8[artifact],i
CCOc1ccccc1OCCCCCc1c(C)n[nH]c1C,i,i,i,i,i
N#C/C(=N\Nc1ccccc1Cl)C(=O)c1ccccc1,i,nt,104.1,i,i
CC(C)c1ccc(C(=O)NCCCN(C)C)cc1,nt,nt,nt,i,nt
C=CCn1c(CCCNC(=O)CCC)nc2ccccc21,i,nt,nt,nt,nt
CC(C)COC(=O)c1cccc2c1-c1ccccc1/C2=N\O,54.7,nt,nt,nt,nt
CCOC(=O)C(=O)Nc1nnc(CCc2ccccc2)s1,i,nt,nt,nt,nt
COC(=O)C(C(C)=O)C1=C/C(=N\S(=O)(=O)c2ccc(C)cc2)c2ccccc2C1=O (centres undefined),i,nt,65.9,i,i
Cc1ccc(S(=O)(=O)N(c2nc(NC(C)C)nc(NC(C)C)n2)n2cnnc2)cc1,nt,nt,nt,i,nt
O=C(NNC(=S)Nc1cccc2ccccc12)c1cccc(Br)c1,i,nt,88.6,i,i
COc1ccccc1NC(=O)c1ccc(NC(=O)COC(=O)CCC2CCCC2)cc1,nt,nt,i,i,i
O=C(N/N=C/c1cccc([N+](=O)[O-])c1)c1cc2ccccc2o1,nt,nt,i,i,i
COc1ccccc1-n1c(SCC(=O)Nc2cccc3ccccc23)nc(O)cc1=O,i,nt,i,190.4,i
COC(=O)c1[nH]c2ccccc2c1NC(=O)CNC1CCCCC1,i,i,i,i,i
CCC(=O)Nc1ccc(S(=O)(=O)Nc2cccc(C)c2)cc1OC,i,i,i,i,i
COc1ccc(Cc2nc(C(=O)Nc3ccc(F)cc3)cs2)cc1,i,nt,82.2,i,i
SMILES,FAK blocker,TNAP act mid DEA,CD11b adhes inh,Phagocyt inh,CD11b adhes enh
O=C(CSc1nnc(NCc2ccccc2)s1)N1CCOCC1,nt,nt,nt,i,nt
O=c1c2c3c(sc2n(CCN2CCCC2)c(=O)n1Cc1ccco1)CCCCC3,nt,i,i,i,i
COC(=O)CSc1nc2ccccc2nc1SCC(=O)OC,i,i,nt,nt,nt
COCCn1c(-c2ccc(Cl)cc2)cnc1SCC(=O)NCCc1ccc(OC)c(OC)c1,nt,nt,53.3,i,i
CN(C)c1ccc(/C=C/c2ccc3ccccc3[n+]2C)cc1,nt,nt,79.1,i,i
CCCCOc1ccc(C(=O)Nc2ccncc2)cc1,i,i,96.1,i,i
COc1ccc(Cc2nc(C(=O)Nc3ccc(Cl)cc3)cs2)cc1,i,nt,i,i,i
CCOC(=O)C1=C(c2ccccc2)N=c2s/c(=C\c3ccco3)c(=O)n2C1c1cccs1 (centres undefined),21.0,nt,nt,nt,nt
Cc1ccc(NC(=O)COC(=O)c2cc(Cl)ccc2[N+](=O)[O-])cc1,nt,nt,nt,24.2[artifact],nt
Cc1ccc(-n2nnc3c(=O)n(Cc4cccc(C)c4)cnc32)cc1,i,i,i,i,i
Cc1c(C(=O)OCC(C)C)[nH]c2c1C(=O)CC(c1ccco1)C2 (centres undefined),i,i,i,i,i
COc1ccc(N=CC2=C(Nc3ccc(OC)cc3)c3c(C)nn(-c4ccccn4)c3CC2)cc1,20.3,nt,nt,nt,nt
CCOC(=O)c1c2c(n(C)c1C)C(=O)C(=O)c1ccc(Br)cc1-2,40.3,nt,nt,nt,nt
CC(C)(C)C(=O)Nc1nc(=S)ss1,i,nt,66,i,i
CCOC(=O)c1sc(NC(=O)c2cccnc2)c(C#N)c1C,i,nt,63,i,i
O=C(NCCCN1CCCCCC1)C1CC(=O)N(CCc2ccccc2)C1 (centres undefined),i,i,i,i,81.8
COC(=O)N/N=C/c1cn(CC(C)COc2ccccc2)c2ccccc12 (centres undefined),nt,nt,nt,i,nt
CC(Nc1cc(=O)n(C)c(=O)[nH]1)c1ccccc1 (centres undefined),i,i,i,i,i
Fc1ccc(CSc2nc3ccccc3[nH]2)c2ccccc12,i,nt,77.4,i,i
Cc1[nH]n(-c2cccc3ccccc23)c(=O)c1/C=N/c1sc2c(c1C#N)CCC2,i,nt,100.3,i,i
Fc1ccc(Cn2ccc(-c3cnc(-c4ccccc4)s3)n2)cc1,i,nt,55.7,i,i
CCOc1cc(C(c2c(C)[nH][nH]c2=O)c2c(C)[nH][nH]c2=O)ccc1OCc1ccc([N+](=O)[O-])cc1,i,nt,i,i,i
CCOC(=O)N1CCC(NC(=O)C2CCCN(Cc3nc(-c4cccc(Cl)c4)oc3C)C2)CC1 (centres undefined),i,i,60,i,i
Cc1nc2sc(C(c3cccs3)N3CCN(c4ccccc4)CC3)c(O)n2n1 (centres undefined),nt,i,i,i,i
CCc1ccc(/C=C/C(=O)c2cc(Br)ccc(=O)c2O)cc1,i,nt,73.9,i,i
SMILES,FAK blocker,TNAP act mid DEA,CD11b adhes inh,Phagocyt inh,CD11b adhes enh
CCOC(=O)c1c(NC(=O)CSC(=S)N2CCOCC2)sc(C)c1C,nt,nt,nt,i,nt
CCc1ccc(-c2cc(C(=O)Nn3cnnc3)c3ccccc3n2)cc1,i,nt,78,i,i
O=C(c1cccc(F)c1F)N1CCCC1,i,nt,nt,nt,nt
CCN(CC)c1ccc(Nc2nc(N3CCOCC3)c3ccccc3n2)cc1,i,nt,65.2,i,i
CC1CCCC(C)N1C(=O)c1cccc2c1-c1ccccc1/C2=N/O (centres undefined),i,nt,nt,nt,nt
COc1ccccc1OCCCCCc1c(C)n[nH]c1C,i,i,62,nt,i
Cc1cccc(/C=C/C(=O)c2cc(Br)ccc(=O)c2O)c1,i,nt,85.3,i,i
N#C/C(=N\Nc1cccc(Cl)c1)C(=O)c1ccccc1,i,nt,98.5,i,i
COc1ccc(C2C(C#N)=C(N)Oc3c2c(C)nn3-c2ccccc2)cc1Cn1nc(C)c([N+](=O)[O-])c1C (centres undefined),i,nt,i,i,50.9
COc1cccc(C(=O)Oc2cc(-c3ccccc3)no2)c1,i,nt,i,164.6,i
COc1ccccc1NC(=O)c1nn(-c2ccccc2)ccc1=O,i,nt,i,i,i
COc1cc(/C=C(/C#N)c2nc3ccccc3[nH]2)ccc1OCC(=O)Nc1ccccc1C,i,nt,i,nt,204.0
C/C(=N\OC(=O)c1ccc(OC(C)C)cc1)c1ccc(C)c(C)c1,i,nt,65.6,i,i
O=C(O)c1cnc(-c2ccccc2)nc1Sc1cccc(Cl)c1,i,nt,62,i,i
CCCc1ccc(-c2cc(C(=O)Nc3ccc([N+](=O)[O-])cn3)c3ccccc3n2)cc1,nt,nt,i,i,i
